The list is not random: actives were taken first. Their share in the collection is about 2.5%.
MEKK2wt PB1 HTS – raises or lowers MEK5 binding to wildtype human MEKK2 PB1 domain; bead flow cytometry, Alexa488-MEK5 binding to MEKK2 WT; actives lie on both sides; hit rate 1.1% among 290,000; AID 1531; Q9Y2U5; binding response (% of control), % at 10 µM; in the data active means binding response below about 67% or above about 130%
MEKK2 mut-MEK5 – signal of MEK5 binding to mutant human MEKK2 PB1 domain. bead flow cytometry, Alexa488-MEK5 binding to MEKK2 mutant. percent response, % at 10 µM. AID 1530. hit rate 0.35% among 290,000; in the data active means percent response above about 24%, passing the limit was not always enough
GRK2 inh – human GRK2 inhibition via aptamer displacement; inhibition of aptamer binding, % at 10 µM; P25098; hit rate 0.59% among 330,000; bead flow cytometry, FAM-aptamer displacement from GRK2; AID 488847;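 active means inhibition of aptamer binding above 40%, roughly 3 SD of noise, on plates passing a quality check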;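 further: median bead fluorescence of bound FAM aptamer so fluorescent compounds give negative values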
Target sequence (P25098 whole entry, looked up): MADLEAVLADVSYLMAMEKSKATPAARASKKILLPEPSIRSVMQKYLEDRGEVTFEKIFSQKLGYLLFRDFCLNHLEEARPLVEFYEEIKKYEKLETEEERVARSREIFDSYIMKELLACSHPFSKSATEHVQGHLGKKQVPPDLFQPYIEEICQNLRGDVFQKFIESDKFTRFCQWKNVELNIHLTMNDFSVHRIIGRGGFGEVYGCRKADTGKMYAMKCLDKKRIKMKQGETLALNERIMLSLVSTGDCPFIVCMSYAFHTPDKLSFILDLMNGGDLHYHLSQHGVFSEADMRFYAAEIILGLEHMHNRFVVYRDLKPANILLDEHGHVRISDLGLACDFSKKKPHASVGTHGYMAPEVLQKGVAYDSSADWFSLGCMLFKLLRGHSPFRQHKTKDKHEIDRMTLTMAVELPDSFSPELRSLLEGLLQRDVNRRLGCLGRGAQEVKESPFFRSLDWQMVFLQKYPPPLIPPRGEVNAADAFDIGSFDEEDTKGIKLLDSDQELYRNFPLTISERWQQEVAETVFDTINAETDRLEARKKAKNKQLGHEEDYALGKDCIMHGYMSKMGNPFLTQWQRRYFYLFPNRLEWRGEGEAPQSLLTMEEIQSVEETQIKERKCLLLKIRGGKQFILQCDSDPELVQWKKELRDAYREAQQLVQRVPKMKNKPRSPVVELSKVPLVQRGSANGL
MEKK3 PB1 HTS – MEKK3-MEK5 PB1 interaction, increase or decrease; bead-based flow cytometry, Alexa488-MEK5 binding to MEKK3; actives lie on both sides; 0 = blocked by unlabeled MEK5, 100 = vehicle; binding response (% of control), % at 10 µM; hit rate 1.4% among 290,000; AID 1529;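 active means binding response more than 3 SD above or below the average of its plate-row segment, actives on both sides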;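 further: Alexa488 bead fluorescence after subtracting the streptavidin-only scavenger bead signal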
MEKK2wt confirm – raises or lowers MEK5 binding to wildtype human MEKK2, retest. binding response (% of control), % at 10 µM. bead flow cytometry, Alexa488-MEK5 binding to MEKK2 WT; actives lie on both sides. AID 1892. shares compounds with MEKK3 PB1 HTS. hit rate 2.4% among 5,900; in the data active means binding response below about 16% or above about 210%; inactive means in between
MEKK2mut confirm – signal of MEK5 binding to mutant human MEKK2, retest; shares compounds with MEKK3 PB1 HTS; bead flow cytometry, Alexa488-MEK5 binding to MEKK2 mutant; percent response, % at 10 µM; hit rate 2% among 5,900; AID 1893; in the data active means percent response mostly above about 71%, no sharp cut-off; inactive means mostly below about 38%;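 further: higher means compound restores mutant binding toward wildtype level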
MEKK3 confirm – confirmation of inhibitors of MEK5 binding to human MEKK3 | AID 1894 | shares compounds with MEKK3 PB1 HTS | bead flow cytometry, Alexa488-MEK5 binding to MEKK3; hits give low values | binding response (% of control), % at 10 µM | hit rate 1.8% among 5,900;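 active means binding response below 72% of control, or above a set upper limit, though filed actives all read lower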;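 further: 100% = DMSO only wells and 0% = binding blocked by excess unlabeled MEK5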
Active calls of the source: *; . = not tested or not shown; [ ] = another dose, or the depositor's remark.

SMILES	MEKK2wt PB1 HTS	MEKK2 mut-MEK5	GRK2 inh	MEKK3 PB1 HTS	MEKK2wt confirm	MEKK2mut confirm	MEKK3 confirm
O=C(NCCCn1ccnc1)C1CCN(S(=O)(=O)c2ccc(F)cc2)CC1	105.0	1.0	0.0	105.0	.	.	.
Cn1c(=O)[nH]c(=O)c2c1nc(SCC(=O)O)n2Cc1ccccc1	105.0	27.0*	1.0	102.0	106.0	4.0	104.0
O=C(OCC(=O)N1CCN(c2ccccc2)CC1)c1cc(Cl)ccc1[N+](=O)[O-]	110.0	6.0	1.0	104.0	.	.	.
CCOc1ccc(OCC)c(S(=O)(=O)n2ccnc2C)c1	121.0	25.0*	0.0	115.0	92.0	-6.0	97.0
COc1ccccc1-c1cc(C(=O)N/N=C/C=C/c2ccccc2[N+](=O)[O-])c2ccccc2n1	89.0	-1.0	2.0	94.0	.	.	.
COc1cccc2sc(N(CCCN(C)C)C(=O)c3ccc(S(=O)(=O)N4CCCc5ccccc54)cc3)nc12	187.0*	38.0*	0.0	110.0	172.0	39.0	107.0
CS(=O)(=O)N1N=C(c2cccs2)CC1c1ccc(F)cc1 (stereo not drawn)	22.0*[inhibitor]	-7.0	0.0	81.0	91.0	-19.0	93.0
COc1ccccc1-n1c([S-])c(C(=O)Nc2ccccc2C(F)(F)F)[n+]2ccc(C(=O)NCCO)cc12	68.0	-14.0	9.0	99.0	.	.	.
COCc1cc(N2CCOCC2)nc(-c2ccccc2)n1	95.0	-2.0	2.0	101.0	.	.	.
CC1CCCN(C(=O)COC(=O)c2ccc(=O)n(Cc3ccccc3)n2)C1 (stereo not drawn)	.	.	5.0	.	.	.	.
Cc1ccc(C)c(N2CCN(S(=O)(=O)c3cc4c(cc3Cl)NC(=O)CO4)CC2)c1	92.0	-4.0	1.0	99.0	.	.	.
COc1ccc(S(=O)(=O)N(CCC(N)=O)Cc2ccco2)cc1OC	54.0	-21.0	3.0	50.0*[inhibitor]	104.0	2.0	103.0
NC(=O)N/N=C/c1coc2ccc(O)cc2c1=O	55.0	-31.0	0.0	45.0*[inhibitor]	101.0	-2.0	100.0
COC(=O)CSc1nnc2cc(C)c3ccccc3n12	41.0*[inhibitor]	-12.0	0.0	46.0*[inhibitor]	100.0	-4.0	99.0
COc1ccnc(Oc2ccccc2)c1C(=O)N/C=N/OCc1ccccc1	68.0	-39.0	0.0	67.0*[inhibitor]	103.0	-3.0	103.0
CCOC(=O)c1c(/N=C/c2cc([N+](=O)[O-])ccc2O)sc(C)c1C	91.0	-5.0	0.0	92.0	.	.	.
Cc1c(C(=O)N2CCCCCC2)c(S(=O)(=O)Nc2cccc(F)c2)c(C)n1C	100.0	-1.0	3.0	101.0	.	.	.
CCN(C(=O)COC(=O)c1ccc(Cl)c(N)c1)C1CCS(=O)(=O)C1 (stereo not drawn)	98.0	1.0	8.0	98.0	.	.	.
CCOC(=O)c1cnn(CCOC(=O)C(C)(C)C)c1NC(=O)C(C)(C)C	0.0*[inhibitor]	-25.0	3.0	2.0*[inhibitor]	98.0	-6.0	101.0
O=C(O)C(Cc1c[nH]c2ccccc12)NS(=O)(=O)c1ccc2ccccc2c1 (stereo not drawn)	96.0	-1.0	0.0	95.0	.	.	.
CCCNC(=O)C(=O)NCc1ccccn1	70.0	-19.0	7.0	70.0	.	.	.
CN(CCCN1c2ccccc2CCc2ccccc21)CC(=O)c1ccc(Cl)cc1	165.0*	18.0	0.0	107.0	130.0	16.0	96.0
COc1ccc(CNCCc2ccc(Cl)cc2)cc1OCc1ccccc1	2.0*[inhibitor]	-83.0	0.0	2.0*[inhibitor]	145.0	23.0	108.0
CCN(C[C@H]1N[C@@](Cc2ccccc2)(C(=O)OC)[C@H]2C(=O)N(Cc3ccccc3)C(=O)[C@@H]12)C(=O)COc1ccccc1	.	.	0.0	.	.	.	.
Cc1[nH]c2ccccc2c1C(=O)COc1ccccc1	118.0	1.0	0.0	142.0*	102.0	3.0	101.0
SMILES	MEKK2wt PB1 HTS	MEKK2 mut-MEK5	GRK2 inh	MEKK3 PB1 HTS	MEKK2wt confirm	MEKK2mut confirm	MEKK3 confirm
CN(c1ccc(F)cc1)S(=O)(=O)c1ccc(Cl)c(C(=O)Nc2ccc3c(c2)CCC3)c1	111.0	1.0	0.0	134.0*	104.0	-5.0	101.0
Cc1ccc(-c2nc3sc4c(c3c(=O)n2N)CCCC4)cc1	66.0	-28.0	2.0	56.0*[inhibitor]	106.0	-2.0	99.0
Cc1ccc2cc(/C=C3\N=C(c4ccccc4)OC3=O)c(N3CCOCC3)nc2c1	28.0*[inhibitor]	-11.0	5.0	75.0*[inhibitor]	57.0	-22.0	93.0
CSc1cccc(NC(=S)NCCCN2CCN(c3ccc(F)cc3)CC2)c1	142.0*	18.0	0.0	115.0	134.0	9.0	103.0
CCCCNCC(O)(c1ccc(Cl)cc1)c1ccc(Cl)cc1	146.0*	21.0	0.0	119.0	105.0	-6.0	84.0
O=C(OCC1COc2ccccc2O1)c1c(F)cccc1F (stereo not drawn)	76.0	-20.0	0.0	66.0*[inhibitor]	105.0	-4.0	103.0
O=C1Nc2cc(C(=O)NCCCN3CCOCC3)ccc2S/C1=C/c1ccccc1F	115.0	3.0	0.0	105.0	.	.	.
CCOC(=O)CNC(=O)c1sc(NC(=O)/C=C/c2ccccc2)nc1C	105.0	0.0	4.0	102.0	.	.	.
COc1cc(/C=C/C(=O)O)ccc1OS(=O)(=O)c1c(C)cc(C)cc1C	.	.	0.0	.	.	.	.
CC(NC(=O)C(C)N1CCN(Cc2ccccc2)CC1)c1ccc(F)cc1 (stereo not drawn)	102.0	5.0	0.0	100.0	.	.	.
C=CCN(CC(=O)Nc1c(C)cccc1CC)C(=O)SCCC	95.0	-9.0	0.0	81.0*[inhibitor]	98.0	-1.0	99.0
CCc1ccc2nc(N(CCCN(C)C)C(=O)c3ccc(C(=O)c4ccccc4)cc3)sc2c1	186.0*	32.0*	0.0	104.0	205.0	64.0	109.0
Cc1cc(C)nc(NC(=NCCc2c[nH]c3ccccc23)NC(=O)C(C)(C)C)n1	103.0	0.0	2.0	99.0	.	.	.
Cc1cccc(N2CCN(C(=S)Nc3ccc4nc(N5CCN(C)CC5)cc(C)c4c3)CC2)c1C	47.0*[inhibitor]	-39.0	.	30.0*[inhibitor]	94.0	-20.0	75.0
COCCNC(=O)/C(C#N)=C1\N=C(NC(=O)c2cccs2)c2ccccc21	101.0	3.0	0.0	102.0	.	.	.
Cc1ccc(NC(=S)NCCCN2CCOCC2)cc1C	108.0	1.0	0.0	103.0	.	.	.
O=C(CSc1nc2ccccc2c(=O)n1-c1ccc(OC(F)F)cc1)NCc1cccs1	105.0	0.0	0.0	138.0*	100.0	0.0	102.0
C=CCNC(=O)COC(=O)/C=C/c1cccs1	95.0	-3.0	0.0	95.0	.	.	.
CCC(=O)Nc1cccc(C2=NOC3(C2)C[C@@H](C(N)=O)N(C(=O)CC)C3)c1 (stereo partly drawn)	88.0	-10.0	2.0	82.0	.	.	.
COc1ccc([N+](=O)[O-])cc1/C=N/NC(=O)CNC(=O)C(c1ccccc1)c1ccccc1	109.0	1.0	2.0	165.0*	99.0	0.0	99.0
COc1cc(O)c(C(CCN2CCOCC2)c2ccc(N(C)C)cc2)c(OC)c1 (stereo not drawn)	90.0	10.0	1.0	90.0	.	.	.
O=C(COC(=O)COc1ccc(Cl)cc1Cl)Nc1cccnc1Cl	105.0	-1.0	6.0	137.0*	103.0	2.0	102.0
